# According to PubChem BioAssay AID743449 (Broad Institute, 2014):
# Hit rate of the full screen: of about 9,900 compounds, about 90 (0.9%) were called active. About 2% were inconclusive and are not listed. Only a selection was taken, and actives are over-represented in it overall. Unmarked numbers belong to inactive results.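 How the source made its calls: active means mean normalized replicate activity at least 50 and at least half of replicates each reaching 50; inconclusive means only one of the two criteria met; inactive means neither criterion met.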
# Test: reduction of CTGF mRNA in DLD1 cells – DLD1 colon cancer cells, RT-qPCR, single point, primary screen (AID 743449);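 further: 0% = neutral control wells and 100% = dasatinib control wells; higher means stronger suppression of CTGF expression like dasatinib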
# Settings: 24 h, at 12.5 µM, hits give high values
row,SMILES,inhibition
1,O=C(Cc1ccncc1)N1CCCCN2[C@@H](CO)[C@@H](c3ccc(C#Cc4ccccc4F)cc3)[C@@H]2C1,27.9%
2,O=C(Cc1ccncc1)N1CCCCN2[C@@H](CO)[C@H](c3ccc(C#Cc4ccccc4F)cc3)[C@@H]2C1,22.3%
3,O=C(Cc1ccncc1)N1CCCCN2[C@H](CO)[C@@H](c3ccc(C#Cc4ccccc4F)cc3)[C@H]2C1,54.3% (active)
4,COc1ccccc1CN1[C@H](CO)[C@H](c2ccccc2)C12CN(C(=O)Cc1ccccc1)C2,-16.1%
5,O=C([C@H]1N[C@H]2c3cccc(=O)n3C[C@H]2[C@@H]1CO)N1CCCCC1,-21.1%
6,O=C(Cc1ccncc1)N1CCCCN2[C@H](CO)[C@@H](c3ccc(C#Cc4ccccc4F)cc3)[C@@H]2C1,39.4%
7,O=C(O)[C@H]1[C@H](CO)[C@H]2Cn3c(ccc(-c4ccncc4)c3=O)[C@@H]1N2S(=O)(=O)c1ccccc1F,-4.67%
8,C/C=C/c1ccc([C@H]2[C@@H](CO)N3CCCCN(C(=O)Cc4cccnc4)C[C@@H]23)cc1,-13.7%
9,C[C@@H]1CN([C@@H](C)CO)C(=O)CCCn2nncc2CO[C@H]1CN(C)C(=O)Oc1cccc2ccccc12,-0.0735%
10,O=C(Cc1ccncc1)N1CCCCN2[C@H](C1)[C@@H](c1ccc(C#Cc3ccccc3F)cc1)[C@@H]2CO,12.4%
11,COc1cccc(-c2ccc([C@H]3[C@H]4CN(C(=O)Cc5ccncc5)CCCCN4[C@H]3CO)cc2)c1,76.7% (active)
12,O=C(Cc1ccncc1)N1CCCCN2[C@H](C1)[C@H](c1ccc(C#Cc3ccccc3F)cc1)[C@@H]2CO,104% (active)
13,COc1cccc(-c2ccc([C@@H]3[C@@H](CO)N4CCCCN(C(=O)Cc5ccncc5)C[C@@H]34)cc2)c1,32.9%
14,C/C=C/c1ccc([C@H]2[C@H](CO)N3CCCCN(C(=O)Cc4cccnc4)C[C@@H]23)cc1,13.9%
15,COc1cccc(-c2ccc([C@H]3[C@@H](CO)N4CCCCN(C(=O)Cc5ccncc5)C[C@@H]34)cc2)c1,18.9%
